Data from the OligoGym collection.

target: C9orf37; experiment: pooled miR-30 sensor sort-seq; sequence = guide strand; conditions: shRNA

First: TCAAATTCCAGTTCTCCTTTAG
Second: TACCTTATCTATAAAATGCACA
The sensor-assay potency score (higher = more potent) of the first is lower: -1.07 for the first, -0.634 for the second.

First: TTCTCCTTTAGGGCGAAGGGGT
Second: TCTGTGGAACAGCATTTCTCAA
The sensor-assay potency score (higher = more potent) of the first is higher: -1.42 for the first, -1.65 for the second.

Going from TTCTGTGGAACAGCATTTCTCA to TTACCTTATCTATAAAATGCAC, the sensor-assay potency score (higher = more potent) falls from -0.352 to -0.752.

Going from TCCAGTTCTCCTTTAGGGCGAA to TTATCTATAAAATGCACAGGAC, the sensor-assay potency score (higher = more potent) falls from -0.959 to -1.03.

First: TTTGTCAGTTACCTTATCTATA
Second: TATCTATAAAATGCACAGGACC
The sensor-assay potency score (higher = more potent) of the first is higher: -0.888 for the first, -1.69 for the second.

Compared with AAATGCACAGGACCAGGCCGGG, ATGGTGGTGAAGAAGGCTCTGG is higher in sensor-assay potency score (higher = more potent): -1.34 for the first, -0.917 for the second.

target: C9orf72; experiment: as above; conditions: shRNA

First: TAAAATAAACAAAACACCCTAA
Second: TACATCTATAGCACCACTCTCT
The sensor-assay potency score (higher = more potent) of the first is higher: 0.0855 for the first, -0.415 for the second.

Compared with TTGACATCCACATCTATGTGTG, TATGCATCCATATTCTTCCTTT is higher in sensor-assay potency score (higher = more potent): -0.37 for the first, -0.33 for the second.

Compared with TATTTCTTCAGGAACACTGTGT, TTTCACTAGAGTGTCTCTGTGT is lower in sensor-assay potency score (higher = more potent): 0.74 for the first, 0.565 for the second.

First: TTACAGGAATCACTTCTCCAGT
Second: TACAGTAATTCTACACACCAAA
The sensor-assay potency score (higher = more potent) of the first is lower: -1.29 for the first, -0.818 for the second.

Going from TAATCTATCAACACACACTCTA to TTAATCTATCAACACACACTCT, the sensor-assay potency score (higher = more potent) falls from 0.268 to -0.521.

First: TAAATCAAGGTCTATCTTCAGG
Second: TATATTGTAAACATAGGTCTGT
The sensor-assay potency score (higher = more potent) of the first is lower: -0.851 for the first, 0.698 for the second.
